Assay results reported in PubChem BioAssay AID1159580 (chemical genetic matrix, 2015).
Several values for one entry are separate records, joined by “and”; a condition that tells them apart may be missing. Identical values can stand only once. The campaign covered roughly 5,500 compounds. About 2,000 (36%) were called active. Inconclusive results (about 18%) are left out. No stated cut-off is given here; in the data, active means normalized growth mostly below about 0.91 (no sharp cut-off); inconclusive means no clear call, values can overlap the other calls; inactive means mostly above about 0.92. The list shows a part of the results.

Test: chemical genetic growth profiling, strain panel (AID 1159580);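 further: tested at 20 µM; growth read once vehicle control cultures reached saturation at 30 °C; 1 = growth at the plate median or of vehicle wells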
Settings: S. cerevisiae deletion strains, growth OD
[1] = locus YHR030C, strain SLT2, stronger effect = lower value
[2] = locus YHR079C, strain IRE1, stronger effect = lower value
[3] = locus YJL095W, strain BCK1, stronger effect = lower value
[4] = locus YJR066W, strain TOR1, stronger effect = lower value
[5] = locus YLR113W, strain HOG1, stronger effect = lower value
[6] = locus YNL183C, strain NPR1, stronger effect = lower value
[7] = locus YOR231W, strain MKK1, stronger effect = lower value
[8] = locus YPL256C, strain CLN2, stronger effect = lower value

Measured: normalized growth

C[C@H]1CC2C([C@@H](O)C[C@@]3(C)C2CC[C@]3(O)C(=O)COC(=O)CCC(=O)O)[C@@]2(C)C=CC(=O)C=C12 (some centres undefined)
inactive: [1] 0.999 | [2] 1.02 | [3] 1.02 | [4] 1 | [5] 1.04 | [6] 0.995 | [7] 1.06 | [8] 1.03

CC1=C2[C@H]3OC(=O)[C@@H](C)[C@@H]3CC[C@@]2(C)C=CC1=O
inactive: locus YAL013W, strain DEP1, stronger effect = lower value 1.01 | locus YAL021C, strain ccr4, stronger effect = lower value 0.97 | locus YAL026C, strain drs2, stronger effect = lower value 0.968 | locus YAL030W, strain snc1, stronger effect = lower value 0.982 | locus YBL061C, strain skt5, stronger effect = lower value 0.968 | locus YBR009C, strain hhf1, stronger effect = lower value 0.975 | locus YBR021W, strain FUR4, stronger effect = lower value 0.972 | locus YBR023C, strain chs3, stronger effect = lower value 0.953 | locus YBR171W, strain sec66, stronger effect = lower value 0.962 | locus YBR229C, strain ROT2, stronger effect = lower value 1.01 | locus YBR231C, strain swc5, stronger effect = lower value 0.992 | locus YBR279W, strain paf1, stronger effect = lower value 0.994 | locus YCL011C, strain gbp2, stronger effect = lower value 0.979 | locus YCL016C, strain dcc1, stronger effect = lower value 0.995 | locus YCL029C, strain bik1, stronger effect = lower value 1.04 | locus YCL061C, strain MRC1, stronger effect = lower value 0.976 | locus YCL069W, strain vba3, stronger effect = lower value 0.967 | locus YCR088W, strain abp1, stronger effect = lower value 0.976 | locus YDL005C, strain med2, stronger effect = lower value 0.964 | locus YDL035C, strain GPR1, stronger effect = lower value 1.02 | locus YDL040C, strain nat1, stronger effect = lower value 0.979 | locus YDL074C, strain BRE1, stronger effect = lower value 1.02 | locus YDL101C, strain DUN1, stronger effect = lower value 1.02 | locus YDL185W, strain tfp1, stronger effect = lower value 1.02 | locus YDL192W, strain arf1, stronger effect = lower value 1.03 | locus YDR001C, strain nth1, stronger effect = lower value 0.98 | locus YDR069C, strain doa4, stronger effect = lower value 0.946 | locus YDR101C, strain arx1, stronger effect = lower value 1.01 | locus YDR137W, strain rgp1, stronger effect = lower value 0.972 | locus YDR159W, strain sac3, stronger effect = lower value 0.941 | locus YDR162C, strain NBP2, stronger effect = lower value 1.02 | locus YDR195W, strain ref2 0.953 | locus YDR297W, strain sur2, stronger effect = lower value 0.968 | locus YDR318W, strain mcm21, stronger effect = lower value 1.04 | locus YDR334W, strain swr1, stronger effect = lower value 0.96 | locus YDR335W, strain msn5, stronger effect = lower value 0.987 | locus YDR388W, stronger effect = lower value 1.01 | locus YDR392W, strain spt3, stronger effect = lower value 0.99 | locus YDR502C, strain sam2, stronger effect = lower value 1.02 | locus YEL003W, strain gim4, stronger effect = lower value 0.98 | locus YEL037C, strain rad23, stronger effect = lower value 0.978 | locus YEL061C, strain CIN8 (second series), stronger effect = lower value 0.972 | locus YEL061C, strain CIN8, stronger effect = lower value 1.01 | locus YER015W, strain faa2, stronger effect = lower value 0.974 | locus YER016W, strain bim1, stronger effect = lower value 0.978 | locus YER110C, stronger effect = lower value 1.02 | locus YER111C, strain swi4, stronger effect = lower value 0.963 | locus YER155C, strain BEM2 (second series), stronger effect = lower value 0.946 | locus YER155C, strain BEM2, stronger effect = lower value 1 | locus YER167W, strain BCK2, stronger effect = lower value 1.01 | locus YFR010W, strain ubp6, stronger effect = lower value 0.953 | locus YGL078C, strain dbp3, stronger effect = lower value 1.02 | locus YGL086W, strain mad1, stronger effect = lower value 1.01 | locus YGL167C, strain pmr1, stronger effect = lower value 0.963 | locus YGL173C, strain kem1, stronger effect = lower value 0.974 | locus YGL227W, strain vid30, stronger effect = lower value 0.984 | locus YGL240W, strain doc1, stronger effect = lower value 0.963 | locus YGL248W, strain PDE1, stronger effect = lower value 1.03 | locus YGL253W, strain hxk2, stronger effect = lower value 0.98 | locus YGR078C, strain PAC10, stronger effect = lower value 1.02 | locus YGR135W, strain pre9, stronger effect = lower value 1.03 | locus YGR229C, strain SMI1, stronger effect = lower value 1.05 | locus YGR252W, strain gcn5, stronger effect = lower value 0.991 | locus YHR013C, strain ard1, stronger effect = lower value 0.956 | locus YHR027C, strain rpn1, stronger effect = lower value 0.986 | [1] 0.981 | locus YHR079C, strain IRE1 (second series), stronger effect = lower value 1.02 | [2] 1 | locus YHR094C, strain hxt1, stronger effect = lower value 1.03 | locus YHR129C, strain ARP1, stronger effect = lower value 1.01 | locus YHR142W, strain chs7, stronger effect = lower value 0.98 | locus YHR200W, strain rpn10, stronger effect = lower value 1.01 | locus YIL066C, strain RNR3, stronger effect = lower value 1.02 | locus YIL073C, strain SPO22, stronger effect = lower value 1.06 | locus YIL125W, strain kgd1, stronger effect = lower value 1.02 | locus YIR030C, strain dcg1, stronger effect = lower value 1.02 | locus YJL092W, strain hpr5, stronger effect = lower value 0.975 | locus YJL095W, strain BCK1 (second series), stronger effect = lower value 0.964 | [3] 1.03 and 0.993 | locus YJL115W, strain asf1, stronger effect = lower value 0.973 | locus YJL129C, strain trk1, stronger effect = lower value 0.962 | locus YJL134W, strain LCB3, stronger effect = lower value 1.01 | locus YJL154C, strain vps35, stronger effect = lower value 0.98 | locus YJL164C, strain tpk1, stronger effect = lower value 0.984 | locus YJL166W, strain qcr8, stronger effect = lower value 0.969 | locus YJL168C, strain set2, stronger effect = lower value 1.02 | locus YJL187C, strain SWE1 (second series), stronger effect = lower value 1.02 | locus YJL187C, strain SWE1, stronger effect = lower value 0.966 | locus YJR043C, strain POL32, stronger effect = lower value 1.01 | [4] 0.956 | locus YJR075W, strain HOC1, stronger effect = lower value 1.02 | locus YKL009W, strain mrt4, stronger effect = lower value 1.03 | locus YKL068W, stronger effect = lower value 0.995 | locus YKL085W, strain MDH1 (second series), stronger effect = lower value 1.02 | locus YKL085W, strain MDH1, stronger effect = lower value 1.02 | locus YKL160W, strain elf1, stronger effect = lower value 0.994 | locus YKL190W, strain CNB1, stronger effect = lower value 1.01 | locus YKR001C, strain vps1, stronger effect = lower value 1.03 | locus YKR026C, strain gcn3, stronger effect = lower value 0.965 | locus YKR091W, strain srl3, stronger effect = lower value 0.983 | locus YLL001W, strain dnm1, stronger effect = lower value 0.996 | locus YLL026W, stronger effect = lower value 0.995 | locus YLL041C, strain sdh2, stronger effect = lower value 0.998 | locus YLR027C, strain aat2, stronger effect = lower value 0.979 | locus YLR039C, strain RIC1, stronger effect = lower value 1.04 | locus YLR058C, strain SHM2, stronger effect = lower value 1.02 | locus YLR102C, strain apc9, stronger effect = lower value 1.03 | [5] 0.963 | locus YLR221C, strain rsa3, stronger effect = lower value 0.959 | locus YLR258W, strain gsy2, stronger effect = lower value 0.985 | locus YLR262C, strain YPT6 (second series), stronger effect = lower value 0.997 | locus YLR262C, strain YPT6, stronger effect = lower value 1.06 | locus YLR268W, strain sec22, stronger effect = lower value 1.02 | locus YLR320W, strain mms22, stronger effect = lower value 0.978 | locus YLR342W, strain FKS1 (second series), stronger effect = lower value 1.01 | locus YLR342W, strain FKS1, stronger effect = lower value 0.974 | locus YLR357W, strain rsc2, stronger effect = lower value 0.948 | locus YLR370C, strain arc18, stronger effect = lower value 0.977 | locus YLR371W, strain rom2, stronger effect = lower value 1.01 | locus YLR384C, strain iki3, stronger effect = lower value 0.96 | locus YLR418C, strain cdc73, stronger effect = lower value 1.03 | locus YML016C, strain PPZ1, stronger effect = lower value 1.02 | locus YML032C, strain rad52, stronger effect = lower value 1.02 | locus YML120C, strain ndi1, stronger effect = lower value 1.01 | locus YML124C, strain tub3, stronger effect = lower value 1.02 | locus YMR058W, strain fet3, stronger effect = lower value 0.977 | locus YMR078C, strain ctf18, stronger effect = lower value 1.04 | locus YMR125W, strain sto1, stronger effect = lower value 0.968 | locus YMR129W, stronger effect = lower value 0.997 | locus YMR205C, strain PFK2, stronger effect = lower value 0.982 | locus YMR223W, strain ubp8, stronger effect = lower value 1.01 | locus YMR231W, strain pep5, stronger effect = lower value 0.973 | locus YMR263W, strain SAP30, stronger effect = lower value 1.02 | locus YMR307W, strain GAS1, stronger effect = lower value 1.05 | locus YNL067W, strain RPL9B, stronger effect = lower value 1.02 | locus YNL071W, strain lat1, stronger effect = lower value 0.994 | locus YNL153C, strain GIM3, stronger effect = lower value 1.03 | [6] 0.951 | locus YNL209W, strain ssb2, stronger effect = lower value 0.981 | locus YNL233W, strain BNI4, stronger effect = lower value 1.02 | locus YNL248C, strain rpa49, stronger effect = lower value 0.962 | locus YNL250W, strain rad50, stronger effect = lower value 1.04 | locus YNL271C, strain bni1, stronger effect = lower value 1.02 | locus YNL298W, strain CLA4, stronger effect = lower value 1.03 | locus YNL307C, strain MCK1, stronger effect = lower value 1.03 | locus YNL322C, strain KRE1 (second series), stronger effect = lower value 0.954 | locus YNR049C, strain mso1, stronger effect = lower value 0.983 | locus YNR052C, strain pop2, stronger effect = lower value 1.01 | locus YOL012C, strain htz1 0.992 | locus YOL147C, strain pex11, stronger effect = lower value 1.02 | locus YOR001W, strain rrp6, stronger effect = lower value 0.939 | locus YOR061W, strain CKA2, stronger effect = lower value 1.02 | locus YOR069W, strain VPS5, stronger effect = lower value 1.01 | locus YOR070C, strain gyp1, stronger effect = lower value 0.984 | locus YOR080W, strain dia2, stronger effect = lower value 0.97 | locus YOR083W, strain WHI5, stronger effect = lower value 1.01 | locus YOR106W, strain vam3, stronger effect = lower value 1 | locus YOR136W, strain idh2, stronger effect = lower value 1.01 | locus YOR144C, strain elg1, stronger effect = lower value 1.02 | locus YOR184W, strain ser1, stronger effect = lower value 1.03 | [7] 0.965 | locus YOR265W, strain rbl2, stronger effect = lower value 0.99 | locus YOR270C, strain vph1, stronger effect = lower value 0.926 | locus YOR290C, strain snf2, stronger effect = lower value 0.982 | locus YOR316C, strain cot1, stronger effect = lower value 1.02 | locus YPL051W, strain arl3, stronger effect = lower value 0.987 | locus YPL078C, strain atp4, stronger effect = lower value 0.988 | locus YPL106C, strain sse1, stronger effect = lower value 0.96 | locus YPL240C, strain hsp82, stronger effect = lower value 0.964 | locus YPL241C, strain CIN2, stronger effect = lower value 1.01 | [8] 0.977 | locus YPR119W, strain clb2, stronger effect = lower value 1.01 | locus YPR141C, strain kar3, stronger effect = lower value 1.02 | locus YPR163C, strain tif3, stronger effect = lower value 1.03 | locus YPR167C, strain met16, stronger effect = lower value 1.02 | strain wtn01, stronger effect = lower value 1
